# Experimental data: PubChem BioAssay (NCI)
# Compounds without any hit were thinned out: in the full panel of roughly 79,000, 15% have a hit. Activity calls are given as the source filed them. No stated cut-off is given here; in the data, active means growth inhibition above about 70%; inactive means the rest.
# Assay: NCI Yeast Anticancer Drug Screen. Data for the mec2-1 strain (AID 157)
# Conditions: S. cerevisiae mec2-1 strain, at 5.0 µM (retest, dose inferred, filed as 0.5), hits give high values
# Outline: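 Using mec2-1 yeast: add compound, measure growth, express inhibition versus vehicle-treated cultures.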
row,SMILES,growth inhibition
1,O=C(c1ccc(Br)cc1)C1C(c2ccccc2)N1C1CCCCC1 (stereo not drawn),0% (inactive)
2,Cc1cccc2cc3ccccc3c[n+]12,6% (inactive)
3,Cc1ccc(P(=O)(c2ccc(C)cc2)c2ccc(C)cc2)cc1.Cc1ccc(P(=O)(c2ccc(C)cc2)c2ccc(C)cc2)cc1.[Cl][Sn]([Cl])([Cl])[Cl],0% (inactive)
4,c1ccc(P(CCP(c2ccccc2)c2ccccc2)CCP(c2ccccc2)c2ccccc2)cc1,94% (active)
5,O=[N+]([O-])c1cc2c([N+](=O)[O-])cccc2o1,8% (inactive)
6,O=C1CCC[N]1[Hg][N]1CCCC1=O,40% (inactive)
7,Oc1c(Cl)c(Cl)c(Cl)c(Cl)c1Cl.[Cu+2],18% (inactive)
8,ClCCN(CCCl)c1ccc(C=NCCCCN=Cc2ccc(N(CCCl)CCCl)cc2)cc1,10% (inactive)
9,CC(C(=O)C1CCCCC1)[n+]1ccccc1 (stereo not drawn),1% (inactive)
10,CN(C)CC1CCCCC1=O (stereo not drawn),-52% (inactive)
11,CSc1nncc(=O)[nH]1.[Hg],99% (active)
12,CNC(=O)N1CN(c2ccccc2)C2(CCN(CCCC(=O)c3ccc(F)cc3)CC2)C1=O,-14% (inactive)
13,O=C(OCc1ccccc1)C(C(Cl)c1ccccc1)N(Cc1ccccc1)Cc1ccccc1 (stereo not drawn),3% (inactive)
14,O=C1C=C(Cl)C(=O)C=C1Cl,13% (inactive)
15,CC(=O)[O][Hg][c]1ccccc1N,36% (inactive)
16,CCOP(=O)(Cc1cccc2ccccc12)OCC,5% (inactive)
17,Nc1c(Cl)cccc1C(=O)O,-2% (inactive)
18,CC(=O)O[C@H]1CC[C@H]2[C@@H]3CCC4=CC(=O)CC[C@@H]4[C@H]3CC[C@]12C,-1% (inactive)
19,C1CC[N-]CC1.CC(=N\O)/C(C)=N/O.CC(=N\O)/C(C)=N/O.OC1[CH-]CCCC1.[Co+2],5% (inactive)
20,c1ccc(C(C(=Nc2ccc(Cc3ccc(N=C(C(c4ccccc4)c4ccccc4)N4CC4)cc3)cc2)N2CC2)c2ccccc2)cc1,42% (inactive)

row,SMILES,growth inhibition
1,CCN(Cc1ccccc1)CC(O)c1ccc(Cl)c(Cl)c1 (stereo not drawn),-1% (inactive)
2,CC(=O)OC1C(O)C(C)OC(OC2C(OC(=O)C3CCC4C(C3)OC3(CC(OC(=O)/C=C/c5ccccc5)C(C)CO3)C43CO3)OC(C)C(O)C2OC(C)=O)C1O (stereo not drawn),10% (inactive)
3,CCCCC(CC)CNP(=S)(NCC(CC)CCCC)NCC(CC)CCCC (stereo not drawn),-3% (inactive)
4,Oc1c(-c2ccccc2)cc(-[n+]2c(-c3ccccc3)cc(-c3ccccc3)cc2-c2ccccc2)cc1-c1ccccc1,98% (active)
5,Cc1ccc([C@H]2N[C@@H]2c2ccccn2)cc1,-18% (inactive)
6,CC[CH2][Sn]([CH2]CC)([CH2]CC)[CH2]CCBr,99% (active)
7,O=[N+]([O-])c1cc(S(=O)(=O)F)ccc1S,-32% (inactive)
8,CCCCN(CCCC)CCc1ccc(OC(=O)c2ccc(N)cc2)cc1,23% (inactive)
9,Cc1ccc(C(=O)OC(C(=O)O)C(OC(=O)c2ccc(C)cc2)C(=O)O)cc1 (stereo not drawn) (tested in a mixture with another compound),-7% (inactive)
10,N#C[S-].[Ce+3].c1ccc(-c2ccccn2)nc1.c1ccc(-c2ccccn2)nc1.c1ccc(-c2ccccn2)nc1,43% (inactive)
11,Nc1nc(N)c(-c2ccc(Cl)c(Cl)c2)c(CCc2ccc(CNC(=O)c3ccc(S(=O)(=O)F)cc3)cc2)n1,3% (inactive)
12,CC1C2C=CC1C(c1c3ccc(=O)c(O)c-3oc3c(O)c(O)ccc13)C2C(=O)O (stereo not drawn),-1% (inactive)
13,O=C(O)CN(CCN(CC(=O)O)CC(=O)O)CC(=O)O,14% (inactive)
14,O=S(=O)(F)c1ccc(Cl)cc1C[P+](c1ccccc1)(c1ccccc1)c1ccccc1,22% (inactive)
15,Oc1ccc2ccccc2c1O,3% (inactive)
16,COC1=[C]([Hg][Br])C(OC)OC1OC (stereo not drawn),98% (active)
17,Nc1nc(CCl)cs1,0% (inactive)
18,CCC(C)N1CN(c2ccccc2)C2(CCN(CCCC3(c4ccc(F)cc4)OCCO3)CC2)C1=O (stereo not drawn),-7% (inactive)
19,COc1ccc(NP(=S)(Nc2ccc(OC)cc2)c2ccccc2)cc1,-2% (inactive)

# Same assay, conditions: S. cerevisiae mec2-1 strain, at 50.0 µM (retest, dose inferred, filed as 5.0), hits give high values
row,SMILES,growth inhibition
1,O=C(c1ccc(Br)cc1)C1C(c2ccccc2)N1C1CCCCC1 (stereo not drawn),73% (active)
2,Cc1cccc2cc3ccccc3c[n+]12,49% (inactive)
3,Cc1ccc(P(=O)(c2ccc(C)cc2)c2ccc(C)cc2)cc1.Cc1ccc(P(=O)(c2ccc(C)cc2)c2ccc(C)cc2)cc1.[Cl][Sn]([Cl])([Cl])[Cl],1% (inactive)
4,c1ccc(P(CCP(c2ccccc2)c2ccccc2)CCP(c2ccccc2)c2ccccc2)cc1,94% (active)
5,O=[N+]([O-])c1cc2c([N+](=O)[O-])cccc2o1,99% (active)
6,O=C1CCC[N]1[Hg][N]1CCCC1=O,51% (inactive)
7,Oc1c(Cl)c(Cl)c(Cl)c(Cl)c1Cl.[Cu+2],99% (active)
8,ClCCN(CCCl)c1ccc(C=NCCCCN=Cc2ccc(N(CCCl)CCCl)cc2)cc1,47% (inactive)
9,CC(C(=O)C1CCCCC1)[n+]1ccccc1 (stereo not drawn),1% (inactive)
10,CN(C)CC1CCCCC1=O (stereo not drawn),-24% (inactive)
11,CSc1nncc(=O)[nH]1.[Hg],99% (active)
12,CNC(=O)N1CN(c2ccccc2)C2(CCN(CCCC(=O)c3ccc(F)cc3)CC2)C1=O,23% (inactive)
13,O=C(OCc1ccccc1)C(C(Cl)c1ccccc1)N(Cc1ccccc1)Cc1ccccc1 (stereo not drawn),65% (inactive)
14,O=C1C=C(Cl)C(=O)C=C1Cl,100% (active)
15,CC(=O)[O][Hg][c]1ccccc1N,64% (inactive)
16,CCOP(=O)(Cc1cccc2ccccc12)OCC,-6% (inactive)
17,Nc1c(Cl)cccc1C(=O)O,0% (inactive)
18,CC(=O)O[C@H]1CC[C@H]2[C@@H]3CCC4=CC(=O)CC[C@@H]4[C@H]3CC[C@]12C,92% (active)
19,C1CC[N-]CC1.CC(=N\O)/C(C)=N/O.CC(=N\O)/C(C)=N/O.OC1[CH-]CCCC1.[Co+2],16% (inactive)
20,c1ccc(C(C(=Nc2ccc(Cc3ccc(N=C(C(c4ccccc4)c4ccccc4)N4CC4)cc3)cc2)N2CC2)c2ccccc2)cc1,59% (inactive)

row,SMILES,growth inhibition
1,CCN(Cc1ccccc1)CC(O)c1ccc(Cl)c(Cl)c1 (stereo not drawn),99% (active)
2,CC(=O)OC1C(O)C(C)OC(OC2C(OC(=O)C3CCC4C(C3)OC3(CC(OC(=O)/C=C/c5ccccc5)C(C)CO3)C43CO3)OC(C)C(O)C2OC(C)=O)C1O (stereo not drawn),98% (active)
3,CCCCC(CC)CNP(=S)(NCC(CC)CCCC)NCC(CC)CCCC (stereo not drawn),30% (inactive)
4,Oc1c(-c2ccccc2)cc(-[n+]2c(-c3ccccc3)cc(-c3ccccc3)cc2-c2ccccc2)cc1-c1ccccc1,99% (active)
5,Cc1ccc([C@H]2N[C@@H]2c2ccccn2)cc1,1% (inactive)
6,CC[CH2][Sn]([CH2]CC)([CH2]CC)[CH2]CCBr,100% (active)
7,O=[N+]([O-])c1cc(S(=O)(=O)F)ccc1S,93% (active)
8,CCCCN(CCCC)CCc1ccc(OC(=O)c2ccc(N)cc2)cc1,80% (active)
9,Cc1ccc(C(=O)OC(C(=O)O)C(OC(=O)c2ccc(C)cc2)C(=O)O)cc1 (stereo not drawn) (tested in a mixture with another compound),61% (inactive)
10,N#C[S-].[Ce+3].c1ccc(-c2ccccn2)nc1.c1ccc(-c2ccccn2)nc1.c1ccc(-c2ccccn2)nc1,99% (active)
11,Nc1nc(N)c(-c2ccc(Cl)c(Cl)c2)c(CCc2ccc(CNC(=O)c3ccc(S(=O)(=O)F)cc3)cc2)n1,66% (inactive)
12,CC1C2C=CC1C(c1c3ccc(=O)c(O)c-3oc3c(O)c(O)ccc13)C2C(=O)O (stereo not drawn),10% (inactive)
13,O=C(O)CN(CCN(CC(=O)O)CC(=O)O)CC(=O)O,70% (active)
14,O=S(=O)(F)c1ccc(Cl)cc1C[P+](c1ccccc1)(c1ccccc1)c1ccccc1,82% (active)
15,Oc1ccc2ccccc2c1O,59% (inactive)
16,COC1=[C]([Hg][Br])C(OC)OC1OC (stereo not drawn),99% (active)
17,Nc1nc(CCl)cs1,-2% (inactive)
18,CCC(C)N1CN(c2ccccc2)C2(CCN(CCCC3(c4ccc(F)cc4)OCCO3)CC2)C1=O (stereo not drawn),98% (active)
19,COc1ccc(NP(=S)(Nc2ccc(OC)cc2)c2ccccc2)cc1,57% (inactive)
